Data as given in PubChem BioAssay.
Activity calls are given as the source filed them.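 How the source made its calls, unless noted: active means NADPH fluorescence slope more negative than the mean of all samples by about 3 SD, 99.7% confidence; inactive means the rest.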

What was measured:
[1] = inhibitors of mutant huntingtin aggregation, primary screen, imaging, exon1htt(103Q)mCFP cells, high-content imaging (AID 483;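 active means visual image review flags a hit and inhibition of aggregation exceeds 20%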;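 further: compound exposure lasted 3 days before fixation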;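 on nuclei count: percent of the per-plate median nuclei count of sample wells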); settings: exon1htt(103Q)mCFP cell line, aggregate imaging, at 2 µM; inhibition of aggregation: stronger effect = higher value; nuclei count: measured here: cell count, toxicity
[2] = inhibitors of E-selectin induction by TNFa, primary screen, imaging, HUVEC, immunofluorescence, MLSMR starter and 10KST1 sets (AID 487;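 active means visually confirmed hit in the image check and inhibition above 20%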;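 on inhibition: signal is fraction of cell area covered by stained E-selectin grains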;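 on nuclei count: 100% = median nuclei count of all wells on the same plate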); settings: HUVEC TNFalpha-induced E-selectin immunofluorescence imaging, at 2 µM; inhibition: stronger effect = higher value; nuclei count: measured here: cell number, toxicity
[3] = DUSP6 inhibitors restoring Erk phosphorylation by chemical complementation, primary imaging in DUSP6-transfected HeLa (AID 609;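 active means compounds giving at least 50% inhibition in the cell-based MKP-3 phosphatase rescue imaging test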;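 on inhibition: phospho-Erk level distribution per well compared with pooled transfected vehicle control wells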); settings: HeLa MKP-3 transfected, phospho-Erk imaging KS statistic, at 10 µM, cells stimulated with TPA for 15 min
[4] = molecular target: Dual specificity protein phosphatase 6 (Homo sapiens) (UniProt Q16828); assay: as above; settings: HeLa MKP-3 transfected, phospho-Erk imaging KS statistic; at 10 µM; stronger effect = higher value; cells stimulated with TPA for 15 min
Chain of Dual specificity protein phosphatase 6 (Homo sapiens) (Q16828 whole entry, looked up): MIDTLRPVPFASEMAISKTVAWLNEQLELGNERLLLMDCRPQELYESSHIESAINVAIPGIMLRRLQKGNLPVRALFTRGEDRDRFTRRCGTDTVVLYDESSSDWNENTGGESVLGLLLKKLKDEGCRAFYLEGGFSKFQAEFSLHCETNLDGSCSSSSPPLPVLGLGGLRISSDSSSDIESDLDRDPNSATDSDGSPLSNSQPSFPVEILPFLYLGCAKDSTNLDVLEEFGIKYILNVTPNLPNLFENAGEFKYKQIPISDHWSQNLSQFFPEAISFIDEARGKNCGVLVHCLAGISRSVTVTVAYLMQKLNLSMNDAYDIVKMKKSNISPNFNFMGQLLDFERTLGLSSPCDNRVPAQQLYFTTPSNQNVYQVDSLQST

[5] = molecular target: Voltage-gated potassium channel subunit beta-2 (Rattus norvegicus) (UniProt P62483); assay: KvBeta enzyme negative modulators, primary screen, biochemical, NADPH fluorescence (AID 622;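 active means fluorescence slope higher than the sample average by over 3 SD, cut at about -0.22 in these data, passing the limit was not always enough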;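 further: slope of raw intensity against log time taken from 70 to 1610 s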); settings: recombinant KvBeta, 4-cyanobenzaldehyde reduction, at 10 µM, stronger effect = higher value
Chain of Voltage-gated potassium channel subunit beta-2 (Rattus norvegicus) (P62483 whole entry, looked up): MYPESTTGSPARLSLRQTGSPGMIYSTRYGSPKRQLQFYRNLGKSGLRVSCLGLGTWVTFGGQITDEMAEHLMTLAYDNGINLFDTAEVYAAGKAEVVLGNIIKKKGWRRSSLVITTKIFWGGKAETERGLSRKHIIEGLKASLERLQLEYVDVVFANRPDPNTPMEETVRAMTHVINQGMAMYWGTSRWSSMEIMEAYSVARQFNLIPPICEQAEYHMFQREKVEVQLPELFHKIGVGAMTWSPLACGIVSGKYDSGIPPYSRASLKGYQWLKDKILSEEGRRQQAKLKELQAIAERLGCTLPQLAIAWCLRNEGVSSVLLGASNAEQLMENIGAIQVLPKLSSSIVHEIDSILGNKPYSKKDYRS

[6] = molecular target: Voltage-gated potassium channel subunit beta-2 (Rattus norvegicus) (UniProt P62483); assay: KvBeta positive modulators, primary screen, biochemical, NADPH fluorescence (AID 623); settings: Recombinant KvBeta, NADPH fluorescence decrease slope, 10 min; at 10 µM; stronger effect = lower value;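 further: fluorescence intensity change per second fitted from 20 to 320 s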
[7] = molecular target: Alpha-2C adrenergic receptor (Homo sapiens) (UniProt P18825); assay: modulators of alpha2C/GIRK thallium flux, primary screen, cell-based, HEK293 alpha2C/GIRK1/2 (AID 624;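 active means fluorescence slope after compound addition differing from the mean of all screened samples at 99.7% confidence, in either direction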;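 further: slope of fluorescence ratio to pre-addition baseline per second over 15 to 24 s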); settings: thallium flux BTC fluorescence, at 10 µM, actives lie on both sides
Chain of Alpha-2C adrenergic receptor (Homo sapiens) (P18825 whole entry, looked up): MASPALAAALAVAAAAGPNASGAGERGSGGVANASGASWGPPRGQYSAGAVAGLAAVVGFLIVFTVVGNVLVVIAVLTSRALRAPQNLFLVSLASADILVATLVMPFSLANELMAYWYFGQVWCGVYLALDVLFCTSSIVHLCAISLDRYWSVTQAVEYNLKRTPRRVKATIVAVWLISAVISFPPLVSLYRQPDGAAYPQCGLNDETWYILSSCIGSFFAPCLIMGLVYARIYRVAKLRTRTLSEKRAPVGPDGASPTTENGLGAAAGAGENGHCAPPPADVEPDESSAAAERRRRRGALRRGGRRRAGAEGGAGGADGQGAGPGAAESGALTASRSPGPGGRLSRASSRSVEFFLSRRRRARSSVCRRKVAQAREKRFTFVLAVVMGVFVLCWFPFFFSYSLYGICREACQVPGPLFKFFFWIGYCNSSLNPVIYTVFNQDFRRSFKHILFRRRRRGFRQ

[8] = inhibitors of larval lipid processing in zebrafish, primary screen, whole organism, PED6 fluorescence, gall bladder and intestine (AID 686;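 active means a full or partial loss of lipid-probe fluorescence in the fish gall bladder, intestine or both, judged by eye; inactive means no fluorescence loss, or compound toxic to the fish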;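 further: larvae 5 to 7 days old with five fish per well; signal comes from phospholipase A2 cleavage of quenched PED6 carried via bile; overnight exposure to compound and PED6 before scoring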); settings: Zebrafish larvae PED6 lipid processing, fluorescence scoring; screened at 20 µM (by protocol)
[9] = inhibitors of Chlamydomonas gravitaxis, primary screen, whole organism, Chlamydomonas reinhardtii, WT vs cilia-less mutant, absorbance, 96-well (AID 463189;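 active means inhibition at or above 50% relative to wild type and mutant plate controls; inactive means inhibition below 50%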;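 further: 0% = wild type cc124 cells in DMSO and 100% = ciliumless bld1 mutant cells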); settings: OD600 absorbance, 2 days, at 10 µM, stronger effect = higher value
[10] = inhibitors of Sendai virus-induced IRF3 signaling, primary screen, TLR/RLR signaling modifier project, cell-based, Sendai virus stimulus, luciferase, 10K MLSCN set (AID 602276;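 active means inhibition at or above 50% at 10 µM; inactive means inhibition below 50%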;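 further: firefly luciferase from ISG56 promoter only with Renilla not read in this screen; 0% = Sendai virus plus DMSO and 100% = medium plus DMSO without virus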); settings: HEK293 RL24 IRF3 luciferase reporter, at 10 µM, stronger effect = higher value
[11] = inhibitors of poly I:C-induced TLR3 signaling, primary screen, cell-based, poly I:C stimulus, luciferase, 10K MLSCN set (AID 602277;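 active means inhibition of the reporter signal at or above 50%; inactive means inhibition below 50%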); settings: HEK293-TLR3 RL24 IRF3 luciferase reporter, at 10 µM, stronger effect = higher value
[12] = molecular target: Muscarinic acetylcholine receptor M4 (Homo sapiens) (UniProt P08173); assay: compounds altering M4/GIRK thallium flux, either direction, primary screen, M4 allosteric agonist project, cell-based, HEK293 M4/GIRK, BTC-AM (AID 625;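 active means fluorescence slope after compound addition differing from the mean of all tested samples at 99.7% confidence, mostly higher but some lower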;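 further: thallium influx through GIRK channels coupled to M4 in HEK293 cells with BTC-AM dye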); settings: at 10 µM, actives lie on both sides
Chain of Muscarinic acetylcholine receptor M4 (Homo sapiens) (P08173 whole entry, looked up): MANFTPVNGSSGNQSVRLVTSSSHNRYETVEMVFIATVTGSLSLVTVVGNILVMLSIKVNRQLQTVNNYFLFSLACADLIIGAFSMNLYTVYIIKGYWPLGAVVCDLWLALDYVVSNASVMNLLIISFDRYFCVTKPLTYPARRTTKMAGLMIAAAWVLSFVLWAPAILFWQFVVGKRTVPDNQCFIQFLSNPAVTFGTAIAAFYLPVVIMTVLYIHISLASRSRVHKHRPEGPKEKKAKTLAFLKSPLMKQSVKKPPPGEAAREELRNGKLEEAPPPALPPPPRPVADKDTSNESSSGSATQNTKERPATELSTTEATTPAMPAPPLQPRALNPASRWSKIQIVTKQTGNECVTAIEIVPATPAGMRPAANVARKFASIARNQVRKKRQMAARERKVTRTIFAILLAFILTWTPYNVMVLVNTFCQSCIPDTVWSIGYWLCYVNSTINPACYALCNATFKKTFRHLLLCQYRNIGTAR

[13] = measured here: cell density z-score
[14] = measured here: nuclear c-Myc green intensity z-score
[15] = measured here: nuclear pErk red intensity z-score, stronger effect = higher value

| SMILES | inhibition of aggregation [1] | nuclei count [1] [%] | inhibition [2] | nuclei count [2] [%] | z-score [3, 13] | z-score [3, 14] | z-score [3, 15] | inhibition [4] | fluorescence slope [5] | NADPH fluorescence slope [6] | slope [7] | outcome [8] | inhibition [9] | inhibition [10] | inhibition [11] | fluorescence slope [12] |
| --- | --- | --- | --- | --- | --- | --- | --- | --- | --- | --- | --- | --- | --- | --- | --- | --- |
| CC(C)C[C@H]1C(=O)N2CCC[C@H]2[C@]2(O)O[C@](NC(=O)[C@@H]3C=C4c5cccc6[nH]c(Br)c(c56)CC4N(C)C3)(C(C)C)C(=O)N12 (stereo not given in full) | -4% (inactive) | 96.5 | -74.8% (inactive) | 122 | -0.747 | -0.999 | 0.764 | 5.42% (inactive) | -0.523 (inactive) | 8.6e-06 (inactive) | 0.00416 (inactive) | inactive | -11.5% (inactive) | 7.85% (inactive) | 5.12% (inactive) |  |
| CCOc1ccc2nc(S(N)(=O)=O)sc2c1 | -4.8% (inactive) | 112 | -20.9% (inactive) | 127 | 1.44 | 0.726 | -0.916 | 21.2% (inactive) | -0.485 (inactive) | -5.5e-05 (inactive) | 0.00518 (inactive) | inactive | 31% (inactive) | 3.12% (inactive) | -17% (inactive) |  |
| CCCOc1ccc2nc(NC(=O)OC)[nH]c2c1 | -14.5% (inactive) | 98.6 | -34% (inactive) | 126 | 0.515 | 0.392 | -0.582 | 1.48% (inactive) | -0.47 (inactive) | -3.6e-05 (inactive) | 0.00449 (inactive) | inactive | -11.7% (inactive) | 25.2% (inactive) | 74.2% (active) |  |
| CC(=O)Nc1c(I)c(NC(C)=O)c(I)c(C(=O)O)c1I | 21.1% (inactive) | 102 | -43.7% (inactive) | 126 | 0.431 | 0.292 | -0.145 | 11.3% (inactive) | -0.491 (inactive) | -2.1e-05 (inactive) | 0.00549 (inactive) | inactive | 0.515% (inactive) | -2.38% (inactive) | 5.34% (inactive) |  |
| C[C@H]1C[C@H]2[C@@H]3CCC4=CC(=O)C=C[C@]4(C)[C@@]3(Cl)[C@@H](O)C[C@]2(C)[C@@]1(O)C(=O)CO | -11.8% (inactive) | 69.5 | -5.2% (inactive) | 113 | 0.584 | -0.957 | -0.321 | -4.44% (inactive) | -0.496 (inactive) | -7.9e-05 (inactive) | 0.00488 (inactive) | inactive | -5.54% (inactive) | 8.02% (inactive) | 22.6% (inactive) |  |
| CCC(=O)O[C@]1(C(=O)CCl)[C@@H](C)C[C@H]2[C@@H]3CCC4=CC(=O)C=C[C@]4(C)[C@@]3(F)[C@@H](O)C[C@@]21C | -20.8% (inactive) | 56.7 | -5.8% (inactive) | 116 | -0.246 | 0.687 | 0.17 | 3.45% (inactive) | -0.528 (inactive) | -3.3e-05 (inactive) | 0.00421 (inactive) | inactive | 18.1% (inactive) | -10.2% (inactive) | -4.89% (inactive) |  |
| Cc1cc(C)nc(NS(=O)(=O)c2ccc(N)cc2)n1 | -9.6% (inactive) | 104 | -28.5% (inactive) | 107 | -0.395 | 0.0726 | -0.14 | -3.03% (inactive) | -0.51 (inactive) | -5.4e-05 (inactive) | 0.00415 (inactive) | inactive | -15% (inactive) | 15.1% (inactive) | 26.9% (inactive) |  |
| COC(=O)c1ccc(N2C(=O)CC(N3CCN(C(=O)c4ccco4)CC3)C2=O)cc1 (stereo not given) | 0.2% (inactive) | 103 | -195% (inactive) | 104 | 0.106 | -0.422 | -0.968 | 8.31% (inactive) | -0.527 (inactive) | -5.8e-05 (inactive) |  | inactive | 1.38% (inactive) | 6.43% (inactive) | 18.5% (inactive) | 0.00534 (inactive) |
| O=C(O)CCC(=O)Nc1ccc(S(=O)(=O)Nc2nccs2)cc1 | -13.3% (inactive) | 93.6 | -59.2% (inactive) | 110 | -1.01 | 2.12 | 1.88 | 1.38% (inactive) | -0.504 (inactive) | -5.7e-05 (inactive) | 0.00423 (inactive) | inactive | 5.01% (inactive) | 21.6% (inactive) | 37.7% (inactive) |  |
| CC(=O)[C@@]1(O)CC[C@H]2[C@@H]3C[C@H](C)C4=CC(=O)C=C[C@]4(C)[C@@]3(F)[C@@H](O)C[C@@]21C | 10.8% (inactive) | 60.1 | -32.9% (inactive) | 121 | 0.696 | 0.132 | 1.25 | 7.39% (inactive) | -0.416 (inactive) | -5e-05 (inactive) | 0.0055 (inactive) | inactive | -2.25% (inactive) | 13.2% (inactive) | 38.7% (inactive) |  |
